In PubChem BioAssay (NCI):
About 83,000 compounds went through this panel and 20% of them were active in at least one assay; those are over-represented in the sample as a whole.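 Cell lines were cultured in 96-well plates, exposed to a single compound concentration, and assessed for percent growth 48 hours later.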 Unmarked numbers belong to inactive results. Calls of active or inactive are those of the source. How the source made its calls: active means growth percent below 10; inactive means the rest.

How the values were obtained:
Assay in all cases: NCI-60 one-dose screen, 48 h (100 = growth as untreated, 0 = no growth, -100 = all killed)
DU-145 prostate = details: 10 µM unless noted
K-562 leukemia = details: 10 µM unless noted
MALME-3M melanoma = details: 10 µM unless noted
MDA-MB-231 breast = details: 10 µM unless noted
RXF 393 renal = details: 10 µM unless noted
SF-268 CNS = details: 10 µM unless noted
SF-295 CNS = details: 10 µM unless noted
SF-539 CNS = details: 10 µM unless noted
UACC-257 melanoma = details: 10 µM
M14 melanoma = details: 10 µM unless noted
HCT-15 colon = details: 10 µM unless noted
HT29 colon = details: 10 µM unless noted
SNB-75 CNS = details: 10 µM unless noted
SNB-19 CNS = details: 10 µM unless noted
U251 CNS = details: 10 µM unless noted
PC-3 prostate = details: 10 µM unless noted
SK-MEL-5 melanoma = details: 10 µM unless noted
UACC-62 melanoma = details: 10 µM unless noted
LOX IMVI melanoma = details: 10 µM unless noted
SK-MEL-28 melanoma = details: 10 µM unless noted

SMILES	growth (DU-145 prostate)	growth (K-562 leukemia)	growth (MALME-3M melanoma)	growth (MDA-MB-231 breast)	growth (RXF 393 renal)	growth (SF-268 CNS)	growth (SF-295 CNS)	growth (SF-539 CNS)	growth (UACC-257 melanoma)	growth (M14 melanoma)	growth (HCT-15 colon)	growth (HT29 colon)	growth (SNB-75 CNS)	growth (SNB-19 CNS)	growth (U251 CNS)	growth (PC-3 prostate)	growth (SK-MEL-5 melanoma)	growth (UACC-62 melanoma)	growth (LOX IMVI melanoma)	growth (SK-MEL-28 melanoma)
CCn1cc(C(=O)O)c(=O)c2cc(F)c(N3CCN(S(=O)(=O)c4c(C)cc(C)cc4C)CC3)cc21	99.5%	79.9%	90.3%	83.7%	88.9%	83.7%	48.4%	79.9%	106%	75.6%	71.5%	94.8%	70.8%	89.9%	83.3%	61.4%	79.5%	75.9%	61.3%	91.7%
COc1cc(Cn2c(SCCC(=O)Nc3ccc(F)cc3)nc3ccccc3c2=O)cc(OC)c1OC	101%	70.8%	91.7%	65.9%	74.3%	80.9%	88.2%	84.2%	93.2%	93%	79%	86.9%	80.3%	80.4%	95.2%	75.8%	85%	76.4%	90.9%	99.8%
CN(C)c1ccc(-c2ccc(-c3ccc(C(=N)N)cn3)o2)cc1	-65.2% (active)	-46.7% (active)	-75.5% (active)	-84.4% (active)	-81% (active)	-49.2% (active)	-69.7% (active)	-87.4% (active)	-83.8% (active)	-74.4% (active)	-46.6% (active)	-61.5% (active)	-85.6% (active)	12.7%	-91.1% (active)	7.95% (active)	-95.8% (active)	-97.9% (active)	-94.8% (active)	-79.6% (active)
Cc1cccc(-n2c(C)nc3ccc(NC(=O)NCCCl)cc3c2=O)c1	104%	112%	115%	111%	102%	95.1%	99.6%	99%	97.2%	98.7%	93.8%	106%	77.5%	101%	100%	93.5%	102%	103%	95.6%	113%
O=C(CCCn1c(=O)c2sc3ccccc3c2n2nnc(-c3ccccc3)c12)NCCc1cnc[nH]1	-68.8% (active)	82.6%	-72.2% (active)	-70.8% (active)	-46.2% (active)	-1.01% (active)	8.37% (active)	-82.8% (active)	-44.4% (active)	-78.6% (active)	-63.1% (active)	-94.1% (active)	28.2%	-12.3% (active)	-51.2% (active)	-14% (active)	-69.6% (active)	-78.5% (active)	-16.7% (active)	-49.7% (active)
Cn1cc(C=O)c2ccccc21	111%	95.4%	87.9%	104%	105%	101%	107%	97.6%	105%	103%	103%	100%	80%	100%	98.5%	83.4%	99.4%	106%	88.4%	109%
COC1=CC(c2ccc[nH]2)=N/C1=C\c1[nH]c(C)c(C(=O)CCCCC(=O)Oc2ccc3c(c2)CCC2C3CC[C@]3(C)[C@@H](O)CC[C@@H]23)c1C (stereo not given in full)	30.6%	13.6%	80.1%	10.9%	62.4%	44.6%	80.8%	65.9%	103%	60%	37.1%	38.7%	62.7%	75.6%	52.6%	42.9%	47.8%	57.9%	1.7% (active)	81.3%
Clc1ccc(/C=C/c2nc(N3CCOCC3)c3nc(Cl)c(Cl)cc3n2)cc1	103%	79.3%	113%	110%	117%	97.3%	91.9%	98.6%	106%	96.4%	94.3%	105%	94.3%	101%	103%	102%	90.2%	106%	99.8%	111%
N#CC1=C(N)OC2=C(C(=O)CCC2)C1c1ccco1 (stereo not given)	108%	98.6%	113%	113%	114%	114%	108%	97.5%	102%	104%	104%	109%	95.7%	98.3%	99.3%	102%	101%	112%	96.4%	111%
COc1ccc(C(=O)c2cc(OC)c(OC)c(OC)c2)cc1/C=C/C(=O)c1ccc(O)cc1	26.4%	19%	91.6%	35%	35.1%	12.8%	29.9%	0.251% (active)	36%	15.8%	-29.5% (active)	26.2%	28.7%	34.8%	0.446% (active)	54.1%	11.3%	20.1%	0.734% (active)	22.5%
COc1cc(-c2nc(-c3nc4ccccc4[nH]3)cc3c2[nH]c2ccccc23)cc(OC)c1OC	53.8%	31.9%	32.7%	61.3%	70.6%	47.8%	1.13% (active)	68.4%	41.7%	23.4%	42.3%	49.7%	79.3%	66.9%	48%	14.1%	29%	28.5%	38.7%	44.2%
CCn1cc(C(=O)O)c(=O)c2cc(F)c(N3CCN(S(=O)(=O)c4ccc(Cl)cc4Cl)CC3)cc21	11.6%	10.9%	-19.8% (active)	25.5%	27.9%	24.6%	-32% (active)	8.88% (active)	-15.2% (active)	15.9%	7.58% (active)	1.87% (active)	74.8%	26.2%	12.1%	1.6% (active)	-55% (active)	16.1%	-35.4% (active)	107%
CCNC(=O)CCCCC(=O)c1c(C)[nH]c(/C=C2\N=C(c3ccc[nH]3)C=C2OC)c1C	2.48% (active)	51.5%	51.6%	0.721% (active)	-48% (active)	27.2%	-22.1% (active)	54.8%	54.6%	5.27% (active)	-39.8% (active)	-100% (active)	-12.6% (active)	54.5%	1.75% (active)	-42.2% (active)	48%	61.5%	-56.9% (active)	51.9%
CC(=O)n1cc([C@H]2CC[C@H](c3cn(C(C)=O)c4ccccc34)c3c2[nH]c2ccccc32)c2ccccc21	93.2%	69.9%	91.4%	70.8%	96.5%	76.9%	80%	92.7%	89.5%	79.1%	58.7%	67.7%	87.4%	93.2%	82.9%	53.2%	80%	64.4%	79.5%	100%
CC1=C(C#N)C(C)(C)C(C#N)=C(C)N1	106%	99.4%	109%	104%	117%	100%	96.1%	99.3%	103%	102%	98.6%	105%	79.5%	95.9%	94.8%	84.7%	101%	105%	98.3%	110%
